Measurements published in the supplement of paper PMC10849652.
Of roughly 7,900 targets only a part is listed; those with a hit were picked by preference. About 0.6% of all pairs of compound and target were hits.

Tests used:
Assay in all cases: log2 fold change, soluble protein after heating vs DMSO (PISA); higher = thermal stabilisation; K562 cells, 10 uM, 30 min; active = over 0.2 and 3.5 SD of the protein, either way, in both replicates (recomputed)
[1] = compound: C1=CC=C(C=C1)[C@H](COC2=CC3=C(C=C2)NC(=O)N3)NC(=O)C4=CC=CN(C4=O)CC5=CC(=C(C=C5)F)F
Outline: (§1)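 K562 cells (2×10^6 cells/mL) were treated with 10 μM compound for 30 min, and aliquots were heated for 3 min over 48°C-58°C. Pooled aliquots were extracted in PBS with 0.5% NP-40 at 4°C, and the supernatant after 21,000xg for 90 min was measured by TMTpro 16plex LC-MS/MS with channel sums equalised. Reported thermal stability, relative to control samples and from duplicates, is a log2 fold change.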

[2] = compound: CC1=C(SC2=C1C(=N[C@H](C3=NN=C(N32)C)CC(=O)N)C4=CC=C(C=C4)Cl)C
Outline: as §1

[3] = compound: CC1=C2C(=CC=C1)N=C(N(C2=O)C3=CC=CC=C3C)CN4C=NC5=C(N=CN=C54)N
Outline: as §1

[4] = compound: Cc1sc2c(c1C)C(c1ccc(Cl)cc1)=N[C@@H](CC(=O)OC(C)(C)C)c1nnc(C)n1-2
Outline: as §1

[5] = compound: c1ccc([C@@H]2C[C@H]2NC2CCNCC2)cc1
Outline: as §1

Measured: log2 fold change

ROCK1 (UniProt Q13464)
inactive: [1] -0.017 | [2] 0.027 | [3] 0.032 | [4] -0.018 | [5] -0.015

SETMAR (UniProt Q53H47)
Sequence of UniProt Q53H47 (Q53H47 whole entry, looked up): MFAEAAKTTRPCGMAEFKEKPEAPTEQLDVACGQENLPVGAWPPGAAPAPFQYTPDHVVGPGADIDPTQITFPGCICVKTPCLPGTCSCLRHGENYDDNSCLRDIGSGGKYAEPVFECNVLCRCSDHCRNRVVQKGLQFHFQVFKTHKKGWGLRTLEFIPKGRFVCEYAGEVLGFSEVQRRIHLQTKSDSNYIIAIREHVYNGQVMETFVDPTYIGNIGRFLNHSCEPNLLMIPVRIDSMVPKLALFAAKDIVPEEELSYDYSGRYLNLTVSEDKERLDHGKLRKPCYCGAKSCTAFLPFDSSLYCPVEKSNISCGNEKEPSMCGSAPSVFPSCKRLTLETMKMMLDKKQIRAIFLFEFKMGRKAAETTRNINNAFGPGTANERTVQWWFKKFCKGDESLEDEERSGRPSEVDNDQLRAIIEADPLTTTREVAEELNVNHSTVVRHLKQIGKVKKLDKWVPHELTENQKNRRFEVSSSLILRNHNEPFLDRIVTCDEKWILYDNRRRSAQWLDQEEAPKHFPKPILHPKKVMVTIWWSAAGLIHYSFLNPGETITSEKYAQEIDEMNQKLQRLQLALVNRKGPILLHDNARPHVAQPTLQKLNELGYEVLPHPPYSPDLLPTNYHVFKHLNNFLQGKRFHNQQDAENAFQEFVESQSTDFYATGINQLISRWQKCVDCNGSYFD
inactive: [1] 0.001 | [2] 0.096 | [3] 0.033 | [4] -0.031 | [5] -0.02

RPL31 (UniProt P62899)
inactive: [1] 0.106 | [2] -0.241 | [3] -0.22 | [4] 0.202 | [5] 0

RPS2 (UniProt P15880)
inactive: [1] 0.123 | [2] -0.222 | [3] -0.222 | [4] 0.113 | [5] 0

RANBP2 (UniProt P49792)
Sequence of UniProt P49792 (P49792 whole entry, looked up): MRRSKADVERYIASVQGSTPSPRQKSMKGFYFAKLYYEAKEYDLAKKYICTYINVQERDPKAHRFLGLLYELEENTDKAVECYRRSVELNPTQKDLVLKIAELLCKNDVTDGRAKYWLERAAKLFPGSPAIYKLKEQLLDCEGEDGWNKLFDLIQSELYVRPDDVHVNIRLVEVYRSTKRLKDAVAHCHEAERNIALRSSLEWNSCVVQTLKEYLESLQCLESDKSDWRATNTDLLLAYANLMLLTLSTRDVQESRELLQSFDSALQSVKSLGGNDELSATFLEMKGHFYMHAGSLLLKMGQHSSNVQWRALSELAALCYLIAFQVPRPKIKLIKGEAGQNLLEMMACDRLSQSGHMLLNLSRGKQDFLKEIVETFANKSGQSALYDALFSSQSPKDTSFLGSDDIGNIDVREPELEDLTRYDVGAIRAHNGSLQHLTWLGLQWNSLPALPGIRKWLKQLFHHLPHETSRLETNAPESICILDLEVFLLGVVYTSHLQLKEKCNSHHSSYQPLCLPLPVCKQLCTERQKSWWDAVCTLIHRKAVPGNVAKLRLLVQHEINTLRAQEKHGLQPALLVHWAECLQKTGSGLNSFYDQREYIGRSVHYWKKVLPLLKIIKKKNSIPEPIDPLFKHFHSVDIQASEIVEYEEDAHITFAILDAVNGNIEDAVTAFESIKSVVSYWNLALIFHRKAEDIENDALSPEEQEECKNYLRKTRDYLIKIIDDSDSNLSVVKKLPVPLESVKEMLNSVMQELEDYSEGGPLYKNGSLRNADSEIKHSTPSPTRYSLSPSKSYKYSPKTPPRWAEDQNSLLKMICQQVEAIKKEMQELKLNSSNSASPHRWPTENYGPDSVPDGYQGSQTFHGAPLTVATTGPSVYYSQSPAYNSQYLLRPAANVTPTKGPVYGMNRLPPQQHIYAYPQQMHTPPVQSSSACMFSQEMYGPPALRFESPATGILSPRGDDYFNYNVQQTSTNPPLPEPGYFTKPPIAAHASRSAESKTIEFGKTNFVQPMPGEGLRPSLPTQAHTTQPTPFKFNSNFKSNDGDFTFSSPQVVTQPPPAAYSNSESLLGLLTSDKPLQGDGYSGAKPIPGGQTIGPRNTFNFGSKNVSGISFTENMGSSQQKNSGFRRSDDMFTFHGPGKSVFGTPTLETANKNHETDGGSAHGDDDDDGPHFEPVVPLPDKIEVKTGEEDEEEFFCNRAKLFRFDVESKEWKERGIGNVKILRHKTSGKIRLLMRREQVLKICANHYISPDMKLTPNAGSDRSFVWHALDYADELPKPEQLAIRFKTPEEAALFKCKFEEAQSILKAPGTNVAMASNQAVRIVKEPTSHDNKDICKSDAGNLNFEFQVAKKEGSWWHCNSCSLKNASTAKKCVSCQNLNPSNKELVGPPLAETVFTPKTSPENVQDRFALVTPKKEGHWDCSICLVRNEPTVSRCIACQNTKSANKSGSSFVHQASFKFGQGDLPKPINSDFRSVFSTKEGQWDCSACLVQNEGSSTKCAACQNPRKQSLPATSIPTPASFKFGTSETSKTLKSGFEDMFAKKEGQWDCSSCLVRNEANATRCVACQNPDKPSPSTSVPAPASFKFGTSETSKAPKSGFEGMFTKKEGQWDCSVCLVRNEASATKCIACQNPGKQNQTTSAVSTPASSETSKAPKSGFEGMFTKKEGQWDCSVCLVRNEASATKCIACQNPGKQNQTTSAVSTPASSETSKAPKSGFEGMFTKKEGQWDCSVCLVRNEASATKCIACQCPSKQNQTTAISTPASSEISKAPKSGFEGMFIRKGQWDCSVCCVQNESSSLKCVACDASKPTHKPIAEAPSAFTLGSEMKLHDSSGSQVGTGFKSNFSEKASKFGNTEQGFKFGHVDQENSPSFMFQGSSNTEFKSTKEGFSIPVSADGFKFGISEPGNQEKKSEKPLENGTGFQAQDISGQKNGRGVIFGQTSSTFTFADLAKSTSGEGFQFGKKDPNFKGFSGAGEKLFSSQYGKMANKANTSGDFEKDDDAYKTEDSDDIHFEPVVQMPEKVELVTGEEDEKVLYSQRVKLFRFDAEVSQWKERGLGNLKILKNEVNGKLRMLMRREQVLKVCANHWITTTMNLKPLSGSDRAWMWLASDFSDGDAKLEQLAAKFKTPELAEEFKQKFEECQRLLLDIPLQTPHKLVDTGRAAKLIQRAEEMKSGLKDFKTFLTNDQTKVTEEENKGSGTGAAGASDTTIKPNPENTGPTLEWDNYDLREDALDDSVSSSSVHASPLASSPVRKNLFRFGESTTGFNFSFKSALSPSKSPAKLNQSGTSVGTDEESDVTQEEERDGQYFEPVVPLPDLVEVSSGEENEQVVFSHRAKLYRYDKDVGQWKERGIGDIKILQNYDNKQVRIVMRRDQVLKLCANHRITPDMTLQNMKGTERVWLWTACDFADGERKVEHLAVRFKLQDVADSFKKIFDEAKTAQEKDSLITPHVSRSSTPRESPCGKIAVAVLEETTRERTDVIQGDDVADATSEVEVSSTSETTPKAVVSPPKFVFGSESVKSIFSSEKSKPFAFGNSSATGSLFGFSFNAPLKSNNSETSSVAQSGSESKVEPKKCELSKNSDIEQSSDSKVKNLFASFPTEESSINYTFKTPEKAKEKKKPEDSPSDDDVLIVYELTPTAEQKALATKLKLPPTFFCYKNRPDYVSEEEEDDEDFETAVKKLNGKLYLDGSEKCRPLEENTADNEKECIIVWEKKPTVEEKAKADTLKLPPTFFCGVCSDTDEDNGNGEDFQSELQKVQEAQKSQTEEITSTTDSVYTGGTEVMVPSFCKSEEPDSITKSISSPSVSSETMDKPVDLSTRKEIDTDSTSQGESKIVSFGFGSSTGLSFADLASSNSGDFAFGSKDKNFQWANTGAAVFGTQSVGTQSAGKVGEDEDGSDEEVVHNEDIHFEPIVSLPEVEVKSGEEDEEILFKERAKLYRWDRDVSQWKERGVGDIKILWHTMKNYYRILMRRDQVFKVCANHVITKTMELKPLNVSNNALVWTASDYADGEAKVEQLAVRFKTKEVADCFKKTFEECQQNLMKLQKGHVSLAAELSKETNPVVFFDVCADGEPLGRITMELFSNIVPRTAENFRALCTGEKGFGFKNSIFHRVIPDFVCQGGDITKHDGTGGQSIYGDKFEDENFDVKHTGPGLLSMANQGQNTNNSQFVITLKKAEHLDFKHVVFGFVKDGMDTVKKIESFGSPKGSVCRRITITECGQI
inactive: [1] -0.094 | [2] 0 | [3] 0.114 | [4] -0.085 | [5] -0.089

SKP1 (UniProt P63208)
Sequence of UniProt P63208 (P63208 whole entry, looked up): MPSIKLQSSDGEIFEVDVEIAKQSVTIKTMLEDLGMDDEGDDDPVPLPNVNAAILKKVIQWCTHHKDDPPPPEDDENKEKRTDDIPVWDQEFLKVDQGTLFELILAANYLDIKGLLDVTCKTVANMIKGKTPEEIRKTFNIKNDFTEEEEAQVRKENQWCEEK
inactive: [1] -0.035 | [2] -0.008 | [3] 0 | [4] -0.036 | [5] -0.017

RRAGC (UniProt Q9HB90)
Sequence of UniProt Q9HB90 (Q9HB90 whole entry, looked up): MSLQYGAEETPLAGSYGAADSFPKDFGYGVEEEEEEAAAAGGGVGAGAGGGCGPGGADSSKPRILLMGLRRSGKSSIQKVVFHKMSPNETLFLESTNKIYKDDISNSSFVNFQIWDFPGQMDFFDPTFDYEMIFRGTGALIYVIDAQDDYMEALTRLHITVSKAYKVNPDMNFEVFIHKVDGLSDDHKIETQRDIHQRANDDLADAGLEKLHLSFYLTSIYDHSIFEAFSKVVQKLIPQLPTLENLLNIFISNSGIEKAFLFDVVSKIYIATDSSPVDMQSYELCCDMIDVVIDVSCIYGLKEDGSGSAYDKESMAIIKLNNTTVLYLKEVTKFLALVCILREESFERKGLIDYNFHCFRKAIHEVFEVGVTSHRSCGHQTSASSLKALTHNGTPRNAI
inactive: [1] 0.009 | [2] 0.104 | [3] 0.095 | [4] -0.041 | [5] 0.009

SEC31A (UniProt O94979)
inactive: [1] -0.067 | [2] 0.034 | [3] 0.09 | [4] -0.03 | [5] -0.006

RMC1 (UniProt Q96DM3)
inactive: [1] -0.009 | [2] 0.064 | [3] 0.1 | [4] 0.019 | [5] 0.063

SACM1L (UniProt Q9NTJ5)
Sequence of UniProt Q9NTJ5 (Q9NTJ5 whole entry, looked up): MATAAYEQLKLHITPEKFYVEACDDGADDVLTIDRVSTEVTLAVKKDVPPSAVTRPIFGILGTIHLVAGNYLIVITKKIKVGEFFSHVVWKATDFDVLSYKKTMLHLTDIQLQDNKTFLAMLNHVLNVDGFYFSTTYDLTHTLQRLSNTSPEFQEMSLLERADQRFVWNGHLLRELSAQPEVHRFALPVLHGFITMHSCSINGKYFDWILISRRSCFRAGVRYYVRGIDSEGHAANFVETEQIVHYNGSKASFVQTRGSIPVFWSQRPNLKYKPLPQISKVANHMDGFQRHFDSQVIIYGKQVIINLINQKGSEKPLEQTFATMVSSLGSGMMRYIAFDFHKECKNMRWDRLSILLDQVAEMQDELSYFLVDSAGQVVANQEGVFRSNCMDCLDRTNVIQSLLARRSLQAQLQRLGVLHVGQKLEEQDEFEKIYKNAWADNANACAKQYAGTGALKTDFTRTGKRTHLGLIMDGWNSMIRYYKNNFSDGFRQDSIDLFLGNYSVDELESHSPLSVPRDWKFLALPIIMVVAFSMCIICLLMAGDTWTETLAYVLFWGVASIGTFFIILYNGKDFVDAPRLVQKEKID
inactive: [1] 0 | [2] 0.048 | [3] 0.064 | [4] -0.044 | [5] 0.006

RBM8A (UniProt Q9Y5S9)
inactive: [1] -0.02 | [2] -0.005 | [3] -0.062 | [4] 0.029 | [5] 0.045

ROR2 (UniProt Q01974)
inactive: [1] -0.062 | [2] 0.004 | [3] 0.023 | [4] -0.048 | [5] -0.035

RAC3 (UniProt P60763)
inactive: [1] -0.006 | [2] 0.028 | [3] 0.029 | [4] -0.025 | [5] -0.147

SCAF11 (UniProt Q99590)
inactive: [1] -0.104 | [2] -0.098 | [3] 0.021 | [4] 0.064 | [5] 0.016

SEC23A (UniProt Q15436)
inactive: [1] 0.006 | [2] 0.052 | [3] 0.078 | [4] 0.027 | [5] 0.075

RAC1 (UniProt P63000)
inactive: [1] -0.046 | [2] 0.017 | [3] -0.111 | [4] -0.098 | [5] 0.033

RPS15 (UniProt P62841)
inactive: [1] 0.126 | [2] -0.113 | [3] -0.02 | [4] 0.122 | [5] 0.106

RAB3GAP2 (UniProt Q9H2M9)
inactive: [1] -0.023 | [2] -0.07 | [3] 0.051 | [4] 0.04 | [5] 0.001

RBM39 (UniProt Q14498)
inactive: [1] 0.015 | [2] -0.004 | [3] -0.02 | [4] 0.019 | [5] 0.158
